# From PubChem BioAssay
# AI-2 QS mod: Vibrio harveyi AI-2 quorum sensing modulators, primary screen, JMH597 strain, luminescence/OD600 ratio; Vibrio harveyi JMH597 AI-2 luminescence/OD600 ratio, 9 h; hits give low values; strain lacks LuxN and CqsS sensors; 0 = neutral-control median; activity change, % at 7.5 µM; 0.4% of 300,000 active; AID 2094, 2009; in the data active means activity change below about -75%, passing the limit was not always enough; inconclusive means no clear call, values can overlap the other calls;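 further: luminescence divided by OD600 gain over 9 h not by final OD600 alone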
# Mot1-301 SUMO: yeast Mot1-301 growth rescue at high temperature, primary screen, SUMOylation pathway inhibitor project, S. cerevisiae, ATP luminescence, 38.5C; S. cerevisiae Mot1-301 growth rescue; percent above DMSO median, 100 means doubled; growth rescue, % at 18.8 µM; 1% of 320,000 active; AID 2716, 2010;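 active means every valid replicate shows activation above 250% relative to neutral control wells; inactive means the rest, any valid replicate at or below 250%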;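 further: OY570 slx delta 5 strain wells were the positive control but not used for scaling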
# ALR H2O2 inh: inhibitors of human ALR sulfhydryl oxidase, primary screen, biochemical, H2O2 detection, HRP-luminol luminescence, single point | FAD-linked sulfhydryl oxidase ALR (Homo sapiens), P55789 | purified ALR, DTT oxidation | inhibition, % (no concentration beside the values) | 3.8% of 290,000 active;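 active means mean replicate inhibition above about 79%, with every replicate also reaching it, limit read from the data; inconclusive means only one of the two criteria met; inactive means mean below limit and not every replicate reaching it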
# Target sequence (P55789 whole entry, looked up): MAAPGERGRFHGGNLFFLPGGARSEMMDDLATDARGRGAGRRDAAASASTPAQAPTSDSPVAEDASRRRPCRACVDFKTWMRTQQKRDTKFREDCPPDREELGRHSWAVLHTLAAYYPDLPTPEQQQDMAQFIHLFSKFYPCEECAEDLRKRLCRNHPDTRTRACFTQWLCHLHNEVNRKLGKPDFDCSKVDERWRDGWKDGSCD
# HIF activator: HIF pathway transcriptional activators, primary screen, cell-based, U2OS HRE-luciferase, luminescence; U2OS HRE-luciferase reporter; normalized: DMSO 0%, desferrioxamine 100%; 0.32% of 300,000 active; activation, % at 7.5 µM (by protocol);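 active means mean activation of at least 10% of the iron chelator positive control signal, with at least half of replicates also reaching 10%; inconclusive means mean and replicate majority disagree about reaching 10%; inactive means mean and most replicates under 10%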
# Starred values were filed as active, the others as inactive; ? = inconclusive; . = no result given; + = active, no number; ! = a repeat was not active. The list is not random: actives were taken first. Their share in the collection is about 4.8%.
SMILES,AI-2 QS mod,Mot1-301 SUMO,ALR H2O2 inh,HIF activator
COc1ccc(-c2cc(N)n(S(=O)(=O)c3ccc(C)cc3)n2)c(OC)c1,12,27,99*,0
Nc1cc(S(=O)(=O)Nc2ccccc2Cl)ccc1N1CCCC1,29,-10,99*,-1
O=C(c1ccccc1)N1CCN(C(=O)c2ccc([N+](=O)[O-])cc2)CC1,2,0,-5,0
COc1ccc2[nH]c(=S)[nH]c2c1,18,71,98*,.
COc1ccccc1NC(=O)CCCn1c(=S)[nH]c2ccccc2c1=O,14,3,2,0
COc1ccc(-n2nnnc2S(=O)(=O)Cc2ccc(C(=O)O)cc2)cc1,-49,-9,98*,-1
CSCCC(NC(=O)c1ccco1)C(=O)NC1CCCCCC1 (stereo unspecified),14,5,1,0
CSc1cccc(NC(=O)Nc2ccccc2C(N)=O)c1,5,13,91*,-18
CCOC(=O)C1CCCN(Cc2nc(CC3CC3)no2)C1 (stereo unspecified),12,+,-2,0
CCOc1ccc(C(=O)N/N=C/c2cccc3cccnc23)cc1,78,-5,28,1
CCN1CCN(Cc2ccc(NC(=O)Nc3ccccc3)cc2)CC1,6,1,60,.
CCOc1ccc(N(CC(=O)Nc2cc(Cl)ccc2C)S(C)(=O)=O)cc1,10,1,-7,2
C=CCSc1nnc2c(n1)OC(c1ccco1)Nc1ccccc1-2 (stereo unspecified),1,7,98*,0
Cc1cccc(C(=O)NCC(=O)OCC(=O)c2ccc(Cl)s2)c1,22,3,-8,-1
O=C(Nc1cccc2ccccc12)c1ccc([N+](=O)[O-])o1,-128*,-27,-23,1
COc1ccc(Cl)cc1NC(=O)CN(C)C(=O)c1ccc(-n2cncn2)cc1,.,50,0,.
Cc1cc2ncn(C(=O)c3ccc(F)cc3)c2cc1C,2,-17,98*,1
CSCCCNC(=S)Nc1ccc(N2CCOCC2)cc1N1CCOCC1,31,-4,96*,0
CCN(CC)CCn1c(=S)[nH]c2ccc(Br)cc2c1=O,16,105,97*,0
N#Cc1ccc(S(=O)(=O)NCC(=O)OCC(=O)N2CCCC2=O)cc1,32,30,-1,0
OCC[C@H]1C[C@H](O)[C@@H](O)[C@@]2(OCCCc3ccccc32)O1,.,-3,.,.
NC(=O)c1ccc(NC(=O)COC(=O)CNC(=O)c2sc3ccccc3c2Cl)cc1,.,25,-2,.
Cn1c(SCC(=O)c2ccc(O)c(O)c2)nnc1-c1cccs1,21,8,99*,0
Cn1cccc1CC(=O)N/N=C/c1ccc([N+](=O)[O-])cc1,20,8,99*,-1
O=C(O)c1cc(N/N=C/c2ccc(-c3ccccc3)cc2)ccc1Cl,27,130,99*,-33
SMILES,AI-2 QS mod,Mot1-301 SUMO,ALR H2O2 inh,HIF activator
Cc1ccc2c(c1)[nH]c1c(N3CCN(Cc4ccccc4)CC3)ncnc12,28,0,98*,-1
O=C(c1ccc(CS(=O)c2ccccc2Cl)o1)N1CCN(c2ccccn2)CC1 (stereo unspecified),9,1,5,3
CCN(CC)S(=O)(=O)c1ccc(N/N=C/c2ccc(O)cc2O)nc1,96,-22,.,117*
O=c1cc(CSc2ccc(Cl)cc2)[nH]c2[nH]n(-c3ccccc3)c(=O)c12,11,-17,85*,0
CCOC(=O)c1c(C)[nH]c(C(=O)N2CCN(c3ccc(OC)cc3)CC2)c1C,4,-5,98*,0
Cc1ccccc1NC1(C#N)C(=O)Nc2ccccc21 (stereo unspecified),21,348*,5,0
CCOc1cc(/C=C2/NC(=O)N(CC(=O)Nc3cccc(C)c3)C2=O)ccc1O,-6,-6,32,-54
CC(C)(C)OC(=O)C[C@@H]1C/C=C\C[C@H](CC(=O)NCCO)C(=O)N2CCC[C@@H]2COC1=O,.,-6,-11,.
Cc1ccc(OCC(=O)Nc2ccc([N+](=O)[O-])cc2)cc1,12,-6,-1,-13
Cc1ccc(-c2cn3c(=S)[nH]nc3s2)cc1,44,12,86*,0
S=C(NCc1ccccc1)N1CCN(C(=S)NCc2ccccc2)CC1,.,-2,0,.
Cc1cccc(C(=O)Nc2sc3c(c2C(=O)O)CCC3)c1,23,10,57,1
O=C(NCc1ccco1)c1cnc2ccccn2c1=O,6,10,-9,0
Cc1oc(-c2ccccc2Cl)nc1CSCC(=O)NC1CC1,14,-15,98*,0
O=C(CSc1ccc(-c2ccccc2)nn1)Nc1ccc2c(c1)OCCO2,19,23,-16,4
O=C(CSc1nccn1Cc1ccccc1)Nc1ccccc1,-6,11,100*,1
COc1ccc(CN2CCSc3sccc3C2=O)cc1,15,22,-3,-2
Oc1c(Br)cc(/C=N/n2c(-c3ccccc3)n[nH]c2=S)c(O)c1Br,23,69,?,0
Cn1c(C(=O)O)c(S(=O)(=O)c2ccc(Cl)cc2)c2ccccc21,17,4,-1,0
CCN(CC)c1ccc(NC(=O)CSc2ccsc2[N+](=O)[O-])c(C)c1,-1,-26,93*,0
COCCCNCCOc1ccc(C(C)(C)c2ccccc2)cc1,-2,824*,-4,0
O=C(O)c1cccc(S(=O)(=O)Nc2ccc(O)c(Sc3nc4ccccc4s3)c2)c1,17,3,99*,0
CCOCCn1ccc2c(OCC(=O)NCc3ccccc3)cccc2c1=O,13,0,-14,-1
O=C(CCc1cccc(Cl)c1)N1CCCC(Nc2ccccc2)C1 (stereo unspecified),7,1,47,0
CC(OC(=O)CN1C(=O)c2ccccc2C1=O)C(=O)NC1CCCCC1 (stereo unspecified),26,2,1,0
SMILES,AI-2 QS mod,Mot1-301 SUMO,ALR H2O2 inh,HIF activator
CN(C)S(=O)(=O)c1ccc(C(=O)NCCC(=O)N2CCCC2)cc1,9,-8,.,0
O=C1Nc2ccccc2N(O)N1c1cc(-c2ccccc2Cl)no1,21,24,20,0
CC(NC(=O)CN1CCN(c2ccc(Cl)cc2)CC1)c1ccccc1 (stereo unspecified),-1,-18,.,1
CCn1cc(C(=O)O)c(=O)c2cc(F)c(N/N=C/c3ccccc3[N+](=O)[O-])cc21,18,669*,-12,0
CN1CCC(OC(c2ccccc2)c2ccccc2)CC1,22,321*!,-13,0
CN(C)c1ccc(/C=C(\C#N)C(=O)c2ccccc2)cc1,25,-11,1,1
Cc1ccc(NC(=O)CSc2nc(=O)n(CCCN3CCOCC3)c3c2CCCC3)cc1,10,11,98*,0
